The text below walks through data of PubChem BioAssay (Tox21).

Assay [1] in a line: qHTS assay to identify small molecule agonists of H2AX (AID 1224845; active = well fitted activation curve with a large enough effect in the signal ratio in the repeat runs, not every such curve was filed as active; the % refers to the signal ratio). The method, boiled down:
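Wild-type CHO-K1 cells plated overnight, then exposed 3 hr at 37C to compounds at 15 concentrations (0.76% DMSO). Lysed, then HTRF anti-pH2AX(S139)-cryptate/anti-H2AX-d2 detection after 24 hr at room temperature; emissions 665 and 620 nm.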

A short description of assay [2]: qHTS assay to identify small molecule agonists of the hypoxia (HIF-1) signaling pathway (AID 1224846; active = well fitted activation curve with a large enough effect in the signal ratio in the repeat runs, not every such curve was filed as active; the % refers to the signal ratio). The method, boiled down: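 Reporter induction in HRE-bla ME-180 cells is taken as agonism: cells sit 5 hrs after plating, receive compounds or DMSO only, incubate 17 hrs at 37C under 5% CO2, and are loaded with CCF4-AM for beta-lactamase FRET measurement.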
Assay [3] is described as follows: qHTS assay to identify small molecule agonists of H2AX - cell viability counter screen (AID 1224847; calls by dose curve; also: top concentration of the series differs between compounds; nearly all actives have a fitted effect of over 30% in size). The gist of the method:
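After overnight plating of 1000 CHO-K1 cells per well, a 15-concentration compound series was applied for 3 hr at 37C. Luminescence from CellTiter-Glo, read following 30 min at room temperature, reflected cell viability.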

The nature of assay [4]: qHTS RealTime-Glo MT Cell Viability Assay in HepG2 cells - 24 hour (AID 1224867). Also: nearly all actives have a fitted effect of over 50% in size. The method, boiled down:
(§1)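 Viability was tracked continuously by NanoLuc luminescence from prosubstrate reduced by living HepG2 cells, at successive time points over 40 h of compound exposure. Cells with reagent were preincubated 5 h at 37 °C before compound addition.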

Assay [5] can be described thus: qHTS RealTime-Glo MT Cell Viability Assay in HEK293 cells - 32 hour (AID 1224868). Also: top concentration of the series differs between compounds; nearly all actives have a fitted effect of over 50% in size. The gist of the method:
(§2)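 Viability tracked continuously by luminescence as live cells reduce a prosubstrate for NanoLuc; HEK293 cells preincubated 5 h, compound-treated at 37 C, and read at 0, 8, 16, 24, 32 and 40 h.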

Assay [6] is described as follows: A CellTox Green Cytotoxicity Assay to monitor cytotoxicity in HEK293 cells - 0 hour (AID 1224869). Also: nearly all actives have a fitted effect of over 50% in size. The gist of the method:
(§3)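 Tox21 screen in HEK293: membrane-impermeant cyanine dye fluoresces on binding dead-cell DNA; compound pinned 5 h post-seeding, plates held at 37 C, signal read repeatedly through 40 h.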

Assay [7] in a line: qHTS RealTime-Glo MT Cell Viability Assay in HepG2 cells - 40 hour (AID 1224870). Also: nearly all actives have a fitted effect of over 50% in size. The method, boiled down: (§4)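 HepG2 cells mixed with RealTime-Glo MT reagents (NanoLuc plus cell-permeant prosubstrate) were seeded at 600 cells/well, incubated 5 h at 37 C/5% CO2, then pinned with compounds in DMSO; nonlytic luminescence tracked viability during 40 h treatment.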
The nature of assay [8]: A CellTox Green Cytotoxicity Assay to monitor cytotoxicity in HEK293 cells - 40 hour (AID 1224871). Also: nearly all actives have a fitted effect of over 45% in size. Also: potency is read from the fitted curve at half-maximal effect. The method, boiled down:
as §3

A short description of assay [9]: qHTS RealTime-Glo MT Cell Viability Assay in HEK293 cells - 16 hour (AID 1224872). The method, boiled down:
as §2

The nature of assay [10]: qHTS RealTime-Glo MT Cell Viability Assay in HepG2 cells - 8 hour (AID 1224873). Also: nearly all actives have a fitted effect of over 55% in size. The gist of the method:
as §4

Assay [11] can be described thus: qHTS RealTime-Glo MT Cell Viability Assay in HEK293 cells - 40 hour (AID 1224874). Also: nearly all actives have a fitted effect of over 50% in size. Conditions: RealTime-Glo luminescence; max response: stronger effect = lower value. The gist of the method:
(§5)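 HEK293 + NanoLuc + prosubstrate, 600 cells/well; 5 h, 37 C/5% CO2; compound 23 nL in DMSO by pintool; 37 C; luminescence read at 0, 8, 16, 24, 32 and 40 h time points.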

Assay [12] is described as follows: A CellTox Green Cytotoxicity Assay to monitor cytotoxicity in HEK293 cells - 24 hour (AID 1224875). Also: series mostly up to about 77 µM; nearly all actives have a fitted effect of over 45% in size. The gist of the method: as §3
A short description of assay [13]: A CellTox Green Cytotoxicity Assay to monitor cytotoxicity in HepG2 cells - 16 hour (AID 1224876). Also: nearly all actives have a fitted effect of over 45% in size. The gist of the method:
(§6)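 Measurements at 0, 8, 16, 24, 32 and 40 h of treatment captured CellTox Green fluorescence in HepG2 cells that had been co-plated with reagent and preincubated 5 h at 37 C/5% CO2.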

Assay [14] is described as follows: qHTS RealTime-Glo MT Cell Viability Assay in HepG2 cells - 32 hour (AID 1224877). Also: nearly all actives have a fitted effect of over 55% in size. The gist of the method: as §1
A short description of assay [15]: A CellTox Green Cytotoxicity Assay to monitor cytotoxicity in HepG2 cells - 24 hour (AID 1224878). Also: nearly all actives have a fitted effect of over 45% in size. The gist of the method: as §6
A short description of assay [16]: A CellTox Green Cytotoxicity Assay to monitor cytotoxicity in HEK293 cells - 32 hour (AID 1224881). Also: nearly all actives have a fitted effect of over 40% in size. The gist of the method:
as §3

Assay [17] in a line: A CellTox Green Cytotoxicity Assay to monitor cytotoxicity in HepG2 cells - 40 hour (AID 1224879). Also: nearly all actives have a fitted effect of over 40% in size. The gist of the method:
as §6

Assay [18] in a line: qHTS RealTime-Glo MT Cell Viability Assay in HEK293 cells - 0 hour (AID 1224880). The method, boiled down: as §5

Unmarked numbers belong to inactive results. Records with an inconclusive call do not appear. Calls of active or inactive are those of the source. Unless noted, calls follow the shape of the dose curve; as a rule, active = well fitted curve in the direction sought with a large enough effect in the repeat runs; inconclusive = weak or mixed curves; inactive = no such curve, though single readings can be large; an effect the other way counts as inactive or inconclusive.
% is scaled to controls: 0 for no effect and ±100 for the full control effect.

Turning to `CCCCCCCCCCOc1cc2c(=O)c(C(=O)OCC)c[nH]c2cc1OCC`, the activation (H2AX phosphorylation) in [1] was 0.376% [at 14 µM]. Moreover, in [2], the activation is 0.236% [at 7.01 µM]. The activity change, negative = cytotoxicity in assay [3] was 1.5% [at 14 µM]; in assay [4], 3.75% [at 6.97 µM]; in assay [9], -0.329% [at 6.97 µM]. Besides, the activity change, negative = cytotoxic was 6.41% [at 6.97 µM] in [5], 0.617% [at 6.97 µM] in assay [7] and 0.806% [at 6.97 µM] in assay [14]. The cytotoxicity is -0.138% [at 6.97 µM] in [6] and 2.18% [at 6.97 µM] in assay [15]. Besides, the cytotoxicity increase in assay [8] is 0.78% [at 6.97 µM]; in assay [13] it was 1.94% [at 6.97 µM]; in assay [16] it was 0.664% [at 6.97 µM]. Moreover, the viability change, negative = cytotoxic in [10] is 8.14% [at 6.97 µM]. In addition, the max response in assay [11] was 4.14%. Moreover, the activity change in [12] was 2.15% [at 6.97 µM].

`C1CCC2=NCCCN2CC1`: the Potency result in assay [1], in assay [5], in [7], in assay [8], in assay [9] and in [14] was “inactive” throughout. Moreover, the Potency result in assay [17] and in assay [18] was “inactive” throughout. Also, the molecule was classed as inactive in assay [2], in [3], in assay [4], in [6], in assay [10] and in assay [12]. In addition, the result in [13], in assay [15] and in [16] was inactive. Also, in [11], the max response is 20.2%.

Regarding `CCOC(=O)C(=O)CCCCCCl`, the Potency entry in assay [1], in [5], in assay [7], in assay [8], in assay [9] and in assay [14] was “inactive” each time. In addition, the Potency entry in assay [18] was “inactive”. For the same molecule, the result in assay [2], in assay [3], in [4], in assay [6], in assay [10] and in assay [12] was inactive. In addition, the molecule was called inactive in assay [13], in [15] and in [16]. The max response in assay [11] is 4.01%.

With `CCCCCC(C)N` (stereo unspecified), the Potency result in assay [1], in assay [5], in [7], in assay [8], in assay [9] and in assay [14] was “inactive” in each case. In addition, the Potency result in assay [17] and in assay [18] was “inactive” each time. The molecule was called inactive in assay [2], in assay [3], in [4], in assay [6], in assay [10] and in [12]. Moreover, the outcome in assay [13], in assay [15] and in assay [16] was inactive. Also, in assay [11], the max response was 1.04%.

Take `COc1cccc(OC)c1C(=O)N[C@@H]1C(=O)N2[C@@H]1SC(C)(C)[C@@H]2C(=O)O`: the Potency result in [1], in assay [5], in assay [7], in assay [8], in assay [9] and in assay [14] was “inactive” each time. Moreover, the Potency result in assay [17] and in assay [18] was “inactive” each time. Moreover, the molecule was classed as inactive in [2], in [3], in [4], in [6], in assay [10] and in assay [12]. For the same molecule, the molecule was classed as inactive in assay [13], in [15] and in assay [16]. Moreover, the max response in [11] was 4.53%.

With `CC[N+](CC)(CC(=O)Nc1c(C)cccc1C)Cc1ccccc1` (tested in a mixture with another compound), the Potency result in assay [1], in assay [5], in assay [7], in assay [8], in assay [9] and in assay [14] was “inactive” each time. The Potency result in assay [17] is “inactive”. Also, the outcome in assay [2], in assay [3], in assay [4], in assay [6], in assay [10] and in assay [12] was inactive. Further, the call in assay [13], in [15] and in assay [16] was inactive. Moreover, the max response in assay [11] was -5.24%.

`C=CC(C)(CCC=C(C)C)OC(=O)CC` (stereo unspecified): the Potency result in assay [1], in assay [5], in assay [7], in assay [8], in assay [9] and in assay [14] was “inactive” each time. Besides, the Potency result in [17] is “inactive”. Moreover, the molecule was called inactive in [2], in assay [3], in assay [4], in assay [6], in [10] and in [12]. In addition, the outcome in assay [13], in assay [15] and in [16] was inactive. Besides, the max response in assay [11] is -1.4%.

In the case of `c1coc(CNc2ncnc3nc[nH]c23)c1`, the Potency entry in assay [1], in assay [5], in assay [7], in [8], in assay [9] and in [14] was “inactive” throughout. Moreover, the Potency result in assay [17] and in assay [18] was “inactive” each time. Further, the molecule was classed as inactive in assay [2], in [3], in assay [4], in assay [6], in assay [10] and in [12]. The molecule was called inactive in [13], in [15] and in assay [16]. For the same molecule, the max response in assay [11] was -15.6%.

`CC(=O)NC(=O)c1ccccc1O`: the Potency result in assay [1], in assay [5], in [7], in assay [8], in assay [9] and in assay [14] was “inactive” in each case. Also, the result in assay [2], in [3], in assay [4], in assay [6], in assay [10] and in assay [12] was inactive. The molecule was called inactive in assay [13], in assay [15] and in assay [16]. Also, the max response in [11] was 7.94%.

As for `NC(=O)NC1N=C([O][Al])NC1=O` (stereo unspecified), the Potency result in assay [1], in [5], in [7], in assay [8], in assay [9] and in assay [14] was “inactive” each time. The Potency entry in [17] and in assay [18] was “inactive” in each case. Also, the outcome in [2], in assay [3], in assay [4], in [6], in assay [10] and in assay [12] was inactive. Further, the result in [13], in [15] and in assay [16] was inactive. In addition, the max response in assay [11] is 1.53%.

`CC(=O)c1cnccn1`: the Potency entry in assay [1], in assay [5], in assay [7], in [9], in assay [14] and in assay [17] was “inactive” each time. In addition, in assay [18], the Potency entry is “inactive”. In addition, the outcome in assay [2], in assay [3], in assay [4], in assay [6], in assay [10] and in [12] was inactive. The result in assay [13], in assay [15] and in assay [16] was inactive. For the same molecule, the Potency in assay [8] was 16.2 µM (active). Also, in assay [11], the max response is 3.82%.

Turning to `NO`, the Potency result in assay [1], in assay [5], in assay [7], in assay [8], in assay [9] and in assay [14] was “inactive” each time. In addition, the Potency entry in assay [17] and in assay [18] was “inactive” each time. Also, the outcome in assay [2], in [3], in [4], in assay [6], in assay [10] and in assay [12] was inactive. Further, the molecule was classed as inactive in assay [13] and in assay [16]. In addition, in assay [11], the max response was -12.7%.

With `CC(C)(CCC(=O)O)C(=O)O`, the Potency entry in assay [1], in assay [5], in assay [7], in assay [8], in [9] and in assay [14] was “inactive” each time. In addition, the Potency entry in assay [17] and in assay [18] was “inactive” throughout. The molecule was classed as inactive in assay [2], in assay [3], in assay [4], in [6], in assay [10] and in assay [12]. Moreover, the molecule was classed as inactive in [13] and in [16]. Moreover, the max response in [11] is 0.835%.

In the case of `CC1OC1C1CCC2(C)OC2C1` (stereo unspecified), the Potency result in [1], in assay [5], in [7], in assay [8], in assay [9] and in [14] was “inactive” each time. Moreover, the Potency result in assay [18] was “inactive”. Further, the molecule was called inactive in assay [2], in assay [3], in [4], in [6], in [10] and in assay [12]. In addition, the molecule was called inactive in assay [16]. Moreover, the max response in [11] was 1.23%.

`NC(=O)N[C@@H](CCC(=O)O)C(=O)O`: the Potency result in assay [1], in assay [5], in assay [7], in assay [8], in [9] and in [14] was “inactive” throughout. In addition, in assay [17], the Potency result is “inactive”. Also, the result in assay [2], in assay [3], in [4], in assay [6], in assay [10] and in assay [12] was inactive. The call in [13] and in [16] was inactive. Moreover, the max response in assay [11] was 5.25%.
